About 2,400 (0.67%) of roughly 360,000 compounds were called active. Cut-off read from the data, not from the text of the source: active = enhancement above about 30%; inactive = the rest. Many of the other results were omitted from the sample, so actives are more common in it than they were.
These molecules were tested against Thyrotropin-releasing hormone receptor (Homo sapiens) (UniProt P34981) (assay: qHTS for Small Molecule Agonists and Allosteric Enhancers of Human TRH Receptor: Primary Screen for Enhancers). Conditions: TRHR cells, fluo-8 calcium fluorescence, EC20 TRH enhancement; at 2 µM; active compounds read high.
Procedure, shortened: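 Enhancer read-out: after compound pinning and an initial kinetic agonist-mode read, an EC20 of TRH (10 nM final) was injected and fluo-8 calcium signal (Ex 480/Em 530) followed at 1 s/cycle for 100 cycles in TRHR-expressing cells.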
Note: 0% is about no effect.

Sequence of Thyrotropin-releasing hormone receptor (Homo sapiens) (P34981 whole entry, looked up): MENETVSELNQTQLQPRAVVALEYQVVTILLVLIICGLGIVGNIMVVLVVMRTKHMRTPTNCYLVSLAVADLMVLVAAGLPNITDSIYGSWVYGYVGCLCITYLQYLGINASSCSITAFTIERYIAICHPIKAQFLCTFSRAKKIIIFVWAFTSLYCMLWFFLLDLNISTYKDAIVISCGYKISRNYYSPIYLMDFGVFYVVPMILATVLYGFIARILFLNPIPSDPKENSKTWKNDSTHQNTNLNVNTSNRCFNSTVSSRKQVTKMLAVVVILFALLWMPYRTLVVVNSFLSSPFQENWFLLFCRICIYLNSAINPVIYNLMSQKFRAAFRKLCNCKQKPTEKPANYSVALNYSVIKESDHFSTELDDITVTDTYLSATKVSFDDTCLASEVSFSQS

enhancement, active:
CC(C(=O)N(C)CC(=O)Nc1ccccc1C(F)(F)F)N1C(=O)c2ccccc2C1=O (configuration not stated) 35.3%, CC1=CC(C)(C)N(C(=O)CSc2nnc(-c3ccccc3)o2)c2ccc(C)cc21 35.8%, COc1cccc(C(=O)NCCSc2ccc(Br)cc2)c1 31.9%, C[N+](C)(C)CCNC(=O)c1cc[n+](Cc2ccccc2)c(/C=N/O)c1 40.4%, CCCc1cc(=O)[nH]c(SCC(=O)c2c(N)n(CC(C)C)c(=O)n(C)c2=O)n1 38.3%, CCOC(=O)CSc1nccc(N(C)C)c1C#N 36.1%, Cc1c(CN2CCC(CO)(CCOc3ccccc3)CC2)[nH]c2ccc(Cl)cc12 35.6%, O=C(CNC(=O)c1ccc(Cl)cc1Cl)NCC(=O)Nc1ccccc1N1CCOCC1 31.1%, Cc1ccc(NC(=O)CSc2nc3c([nH]c4ccccc43)c(=O)n2-c2ccccc2)c(C)c1 39.6%, NC(N)=Nc1nc(-c2ccccc2)c2cc(Cl)ccc2n1 48.4%

enhancement, inactive:
COc1ccc(-c2nc3sc(CCNS(=O)(=O)c4ccc(F)c(C)c4)c(C)n3n2)cc1 -2.89%, CCOc1ccc(NC(=O)COc2ccc(C(=O)N3CCC(C(N)=O)CC3)cc2OC)cc1 1.2%, Cc1cccc(N2CCN(C(=O)CN(C)S(=O)(=O)c3ccc4c(c3)CCC(=O)N4)CC2)c1C 2.84%, CCC(=O)N1c2ccccc2CC1C(=O)N1CCN(c2ccccc2)CC1 (configuration not stated) -2.98%, CCOC(=O)c1ccccc1NC(=O)CCc1c(C)nc2c(c1C)c(=O)n(C)c(=O)n2C -7.61%, O=C(CNC(=O)c1ccc(Cl)c(C(F)(F)F)c1)OC(C(=O)Nc1cc(C(F)(F)F)ccc1Cl)c1ccccc1 (configuration not stated) -3.64%, COc1ccc(NC(=O)CSc2nc(NS(=O)(=O)c3ccc(C)cc3)cc(=O)[nH]2)cc1 -7.18%, Cc1cccc(Cc2c(C)nc3nc(SCc4ccccc4Cl)nn3c2C)c1 -3.69%, Cc1ccc(S(=O)(=O)c2nc(-c3cccs3)oc2NCc2cccnc2)cc1 -3.44%, COc1ccc(S(=O)(=O)N/N=C\c2ccc(OC)c(COc3ccc(C)cc3[N+](=O)[O-])c2)cc1 -2.77%, OCC1(CCc2ccccc2)CCN(Cc2ccc3nsnc3c2)CC1 -4.46%, Cc1csc2nc(COc3ccc(NC(=O)COc4ccccc4)cc3)cc(=O)n12 -0.546%, COc1ccc(Cl)cc1NC(=O)C(C)Sc1nc2c(c(=O)[nH]1)CCCC2 (configuration not stated) 0.18%, Cc1sc(NC(=O)C2=COCCO2)c(C#N)c1C 2.25%, Cc1csc(SCC(=O)Nc2sccc2C#N)n1 -4.36%, Cc1c(CNC(C)c2ccccc2)c(C(=O)O)c(C)n1Cc1c(F)cccc1Cl (configuration not stated) 0.16%, CC(CCc1ccccc1)NC(=O)c1cnc(Cl)c(Cl)c1 (configuration not stated) -11.8%, Cc1nn(CC(=O)NCCc2ccccc2)c(=O)c2c1sc1ccccc12 -4.11%, Cc1nc2nc(SCC(=O)NC3CCC(C)CC3)nn2c(C)c1Cc1ccccc1Cl (configuration not stated) 3.16%, Cc1c(Cl)cccc1NC(=O)c1noc2c1CCCC2 7.16%, O=C(C1CCN(C2CCN(Cc3cccc4c3OCO4)CC2)CC1)N1CCOCC1 2.59%, CCS(=O)(=O)c1nc(S(=O)(=O)c2ccc(C)cc2)c(NCc2ccc(Cl)cc2)s1 0.719%, CC1CC(C)CN(C(=O)CCNC(=O)Cn2cnc3ccccc3c2=O)C1 (configuration not stated) 2.77%, O=c1cc(CSc2ncn[nH]2)[nH]c2ccc(F)cc12 0.991%, COc1ccc(Cc2n[nH]c(=S)n2NC(=O)Nc2ccc(C)cc2)cc1 -6.6%, Cn1c(C(=O)N2CCC(C(=O)N3CCN(c4ccccc4)CC3)CC2)cc2sccc21 0.218%, CCc1ccc(Sc2cc(C(=O)NCCCOC(C)C)c3ccccc3n2)cc1 -9.07%, COC(=O)c1c(NC(=O)C(C)Oc2ccc(Cl)c(C)c2)sc(C)c1C (configuration not stated) -3.22%, CCC(CC)c1nnc(NC(=O)c2nn(C)c(=O)c3ccccc23)s1 6.49%, Cc1cccc(NC(=O)CN2CCCN(S(=O)(=O)c3ccc(Br)s3)CC2)c1 9.87%, O=C(NCCc1csc(-c2ccc(C(F)(F)F)cc2)n1)C(=O)Nc1ccc(F)c(Cl)c1 0.606%, Cc1ccc(S(=O)(=O)N2CCC(N3CCCCCC3)CC2)cc1 26.1%, COc1cccc(C2/C(=C(/O)c3ccncc3)C(=O)C(=O)N2CCCN(C)C)c1 (configuration not stated) 5.69%, CCn1nnnc1SCC(=O)c1ccc(C)cc1C 7.37%, CCCn1c2ccccc2c2cnn(CC(=O)N(CC)c3cc(C)ccc3C)c(=O)c21 -3.36%, COc1ccc(-c2nc(CN3CCC(C(=O)NCc4ccccc4)CC3)c(C)o2)cc1OC 3.63%, COc1ccc(C2CC(=O)Nc3c2c(=O)nc2c(C)cccn32)cc1OC (configuration not stated) 15%, Cc1nnc(SCC(=O)NCc2ccccc2Cl)c2nn(-c3ccccc3)c(C)c12 4.74%, CCOC(=O)c1cc(-c2ccccc2)n(CCC(=O)Nc2ccccc2CC)c1C 14%, O=C(NCc1ccc2c(c1)OCO2)C12CC3CC(CC(C3)C1)C2 -3.78%, COc1ccc(-c2cc(-c3ccccc3)nc3c2COc2ccc(Cl)cc2-3)cc1 2.02%, CCOC(=O)c1ccc(NC(=O)c2ncn(-c3ccccc3)n2)cc1 -1.95%, CN(CC(=O)Nc1ccccc1F)S(=O)(=O)c1ccc2c(c1)c(=O)n(C)c(=O)n2C -1.52%, O=C(NCc1ccccn1)C1CCN(S(=O)(=O)c2ccc(Br)cc2)CC1 -2.72%, COc1cccc(-c2cc(C(=O)Nc3ccc(C)cc3)[nH]n2)c1 -0.168%, COc1ccccc1CNC(=O)c1ccc(-n2c(C)cc3c2CCCC3)cc1 -0.647%, COc1cc(OC)c(NC(=O)Cc2ccc(-n3c(C)nc4cccnc43)cc2)cc1Cl 9.81%

Reference: PubChem BioAssay AID493056 (National Center for Advancing Translational Sciences (NCATS), 2011)
